# Assay outcomes (PubChem BioAssay)
# HSP90 inh: inhibitors of HSP90 luciferase refolding in rabbit reticulocyte lysate. luciferase refolding luminescence, 3 h. inhibition, % at 5.6 µM. 0.91% of 290,000 active. AID 1789;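 active means inhibition above the screen-wide mean plus 3 SD, computed separately per campaign, cut at about 16% in these data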;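 further: 0% = DMSO wells and 100% = 60 µM geldanamycin wells; inhibitors lower the luminescence because luciferase stays unfolded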
# Peg3 prom inh: Peg3 promoter activity inhibition | inhibition, % at 20 µM | HeLa PEG-Prom luciferase reporter, luminescence, overnight | 1.7% of 360,000 active;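 active means inhibition of at least 50% at 20 µM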
# LGR2 inh: blocks bursicon-induced cAMP signaling via Drosophila LGR2 | HEK293 LGR2, CRE-luciferase, bursicon-stimulated, 4 h | inhibition, % at 9.99 µM | 0.35% of 380,000 active | AID 720647;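 active means drop in luminescence signal, shown as inhibition above about 50% in the replicate tests, limit read from the data, passing the limit was not always enough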;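 further: agonist challenge used bursicon conditioned medium at about half maximal strength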
# Mdm2-MdmX inh: human Mdm2/MdmX binding inhibition. SaOS-2 split-luciferase Mdm2/MdmX complementation, luminescence. inhibition, % at 8 µM. 3% of 330,000 active. AID 485346;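 active means inhibition of at least 50% at 8 µM in the primary screen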
# Target sequence (O15151 whole entry, looked up): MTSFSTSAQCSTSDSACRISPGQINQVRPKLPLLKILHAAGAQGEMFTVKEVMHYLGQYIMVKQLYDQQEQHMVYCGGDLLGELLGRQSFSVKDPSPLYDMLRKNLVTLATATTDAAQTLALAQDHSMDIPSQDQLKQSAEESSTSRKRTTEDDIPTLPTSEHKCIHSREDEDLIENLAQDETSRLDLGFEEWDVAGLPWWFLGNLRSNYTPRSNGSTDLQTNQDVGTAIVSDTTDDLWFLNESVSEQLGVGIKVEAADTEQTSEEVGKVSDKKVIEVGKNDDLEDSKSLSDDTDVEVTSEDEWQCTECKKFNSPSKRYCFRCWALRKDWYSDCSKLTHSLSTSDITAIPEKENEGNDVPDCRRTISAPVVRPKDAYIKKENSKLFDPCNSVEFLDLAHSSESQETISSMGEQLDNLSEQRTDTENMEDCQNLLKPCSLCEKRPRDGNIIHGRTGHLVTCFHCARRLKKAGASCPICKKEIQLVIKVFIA
# Target sequence (Q00987 whole entry, looked up): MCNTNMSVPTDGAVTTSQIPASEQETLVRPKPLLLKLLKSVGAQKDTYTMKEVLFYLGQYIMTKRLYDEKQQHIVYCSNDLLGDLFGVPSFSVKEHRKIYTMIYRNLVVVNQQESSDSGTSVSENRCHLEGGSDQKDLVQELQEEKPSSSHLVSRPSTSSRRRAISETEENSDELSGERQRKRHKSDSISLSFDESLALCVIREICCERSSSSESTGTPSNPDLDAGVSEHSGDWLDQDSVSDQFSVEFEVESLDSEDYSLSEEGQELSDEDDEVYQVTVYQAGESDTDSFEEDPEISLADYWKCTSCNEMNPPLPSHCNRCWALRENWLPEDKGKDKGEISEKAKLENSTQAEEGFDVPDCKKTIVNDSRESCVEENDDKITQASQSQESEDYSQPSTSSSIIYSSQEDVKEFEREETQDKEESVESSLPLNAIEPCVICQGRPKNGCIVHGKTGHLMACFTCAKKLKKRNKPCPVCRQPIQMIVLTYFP
# CF NFkB block: cystic fibrosis NF-kB activation inhibition. 0.86% of 360,000 active. inhibition, % at 5 µM. KKLEB NF-kB-GFP reporter, PAF-induced, GFP fluorescence overnight;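 active means at least 50% inhibition at 5 µM, scaled per plate between neutral and stimulator controls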;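 further: PAF is a Pseudomonas aeruginosa culture filtrate used as stimulus; plate controls were PAF-stimulated DMSO wells for no effect and unstimulated DMSO wells for full effect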
# KKLEB tox: reduces viability of KKLEB cystic fibrosis airway cells; activity change (cytotoxicity), % at 5 µM; AID 602141; KKLEB CF airway cells viability, ATPlite luminescence, overnight; active compounds read low; cells stimulated with P. aeruginosa culture filtrate; 0.36% of 360,000 active;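 active means corrected activity change at or below -50% at 5 µM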
# The depositor's hits bear a star; x = no result shown. Rows were chosen to be rich in hits. Some 3.6% of all compounds tested hit in one or more screens of this group.
SMILES,HSP90 inh,Peg3 prom inh,LGR2 inh,Mdm2-MdmX inh,CF NFkB block,KKLEB tox
Cc1ccc(CN(Cc2cc3cccc(C)c3[nH]c2=O)C(=S)NCCCN(C)C)cc1,0,87*,35,47,14,-8
COc1ccc(NC(=O)Nc2ccc3c(c2)C(=O)N([C@H](C)CO)C[C@H](C)[C@@H](CN(C)S(=O)(=O)c2ccc(Cl)cc2)OCCCC[C@H](C)O3)cc1,x,x,-16,x,x,x
O=C(CSc1n[nH]c(=O)[nH]c1=O)NC1CCCCC1,17*,-13,-20,-34,31,-8
C[C@@H]1CN([C@@H](C)CO)C(=O)CCCn2cc(nn2)CO[C@@H]1CN(C)Cc1ccc(Cl)c(Cl)c1,x,x,9,x,x,x
CC1CCN(Cc2c(C(=O)N/N=C/c3ccc(C(C)C)cc3)nnn2-c2nonc2N)CC1,14,65*,14,-5,-8,0
N/C(=N\OC(=O)c1ccc(Cl)c(Cl)c1)c1ccccn1,-1,47,68*,-136,1,-15
CCOC(=O)C(=Cc1ccc(-n2ccnc2)cc1)C(=O)OCC,1,107*,50,30,71*,-9
COc1ccc(C=CC(=O)c2ccc3cc(OC)c(OC)cc3c2)cc1OC,x,92*,-3,x,36,-13
O=c1c2cc(N3CCOCC3)ccc2[nH]c(=S)n1CCCN1CCCCCC1,1,-13,x,-33,-1,5
CN(CC(O)COc1ccc(OCC(O)CN(C)C2CCCCC2)cc1)C1CCCCC1 (configuration not stated),0,83*,x,47,26,-15
Nc1ccc(-c2cnc(N)c(C(=O)c3cccnc3)n2)cn1,x,46,x,x,81*,10
Nn1c(-c2ccc(F)cc2)nc2ccccc2c1=O,1,-11,5,18,-18,8
CC(=O)N(C)C[C@@H]1Oc2cc(C#Cc3ccccc3F)ccc2S(=O)(=O)N([C@H](C)CO)C[C@@H]1C,x,x,4,x,x,x
c1ccc(Cc2nc3ccccc3[nH]2)cc1,-8,-10,-5,35,10,33
O=C(N[C@H]1C=C[C@@H](CC(=O)N2CCOCC2)O[C@@H]1CO)c1cccc(F)c1,x,x,-13,x,x,x
O=C1C(Cl)=C(NCc2ccco2)C(=O)c2ccccc21,x,-50,-67,x,74*,0
Cc1ccccc1/C=N/Nc1ccnc2cc(Cl)ccc12,-4,94*,x,x,-57,-23
O=C(/C=C/c1ccccc1)c1ccccc1,3,-24,-63,18,-7,-4
O=c1[nH]c(C2CCN(S(=O)(=O)c3cccc(C(F)(F)F)c3)CC2)nc2c1nnn2Cc1cccc(F)c1,10,51*,-1,34,15,-13
CCOC(=O)NNC(=O)CCn1c2c(c3ccccc31)CCCC2,-1,10,6,50,62*,-2
O=C(N/N=C/c1ccc(Cl)cc1Cl)c1ccc2nc[nH]c2c1,-6,-154,-36,2,-11,8
C=CCn1c(=O)/c(=C/c2ccc(O)cc2)s/c1=C(/C#N)c1nnc2n1CCCCC2,1,1,10,4,10,0
CCN(CC)CC(O)Cn1c(C)c(-c2ccccc2)c2cc([N+](=O)[O-])ccc21 (configuration not stated),1,75*,1,35,-2,-14
C[C@H](CO)N1C[C@H](C)[C@H](CN(C)S(C)(=O)=O)Oc2c(NS(=O)(=O)c3cn(C)cn3)cccc2C1=O,x,x,16,x,x,x
CC(C)NC(=O)N(C)C[C@H]1Oc2ccc(NS(=O)(=O)c3cn(C)cn3)cc2CC(=O)N([C@@H](C)CO)C[C@@H]1C,x,x,1,x,x,x
SMILES,HSP90 inh,Peg3 prom inh,LGR2 inh,Mdm2-MdmX inh,CF NFkB block,KKLEB tox
CCC(C)NC(=O)CSc1nnc(-c2c[nH]c3ccccc23)o1 (configuration not stated),17*,-14,11,-1,-4,7
CC(=O)N(C)C[C@H]1Oc2ncc(C#Cc3cccnc3)cc2C(=O)N([C@@H](C)CO)C[C@@H]1C,x,x,-19,x,x,x
FC(F)(F)c1cccc(CC2CN(Cc3ccccc3)Cc3ccccc3N2c2cc(Cl)cc(Cl)c2)c1 (configuration not stated),x,-4,102*,x,-7,-7
CC(C)(C)c1nnc(N/N=C/c2cc(Br)ccc2O)n(N)c1=O,-5,73*,37,x,24,-20
c1nc(C2CCCCC2)cc2cc3c(cc12)OCO3,x,-276,-94,-63,-23,7
CCCN1[C@@H]2c3ccc(-c4ccncc4)c(=O)n3C[C@@H]2[C@@H](CO)[C@@H]1C(=O)NCCCN1CCOCC1,x,x,-4,x,x,x
C/C=C/c1ccc([C@@H]2[C@H](CO)N3CCCCN(C(=O)Nc4cc(F)ccc4F)C[C@@H]23)cc1,x,x,-2,x,x,x
C[C@H]1CN([C@@H](C)CO)C(=O)Cc2cc(NC(=O)C3CCCCC3)ccc2O[C@H]1CN(C)C(=O)Nc1cccc2ccccc12,x,x,24,x,x,x
Cc1ccc(C(=O)N2CCSCC2)cc1,17*,-6,14,-10,13,2
CO[C@H]1CN(C)C(=O)c2ccc(NS(=O)(=O)c3ccccc3Cl)cc2OC[C@@H](C)NC[C@@H]1C,x,x,13,x,x,x
Fc1ccccc1COc1ccc(Br)cc1CNCc1ccncc1,0,56*,x,0,8,10
Cc1cc(-c2nc3cc(F)ccc3s2)ccc1N,x,-112,64*,x,-53,-30
CCC(=O)N[C@@H]1CC[C@H](CC(=O)NCC2CCCCC2)O[C@H]1CO,x,x,6,x,x,x
COc1cc(/C=C2\C(=O)N(c3ccc(NC(C)=O)cc3)N=C2c2ccccc2)ccc1O,16*,-14,-3,14,-10,5
O=Nc1ccc(O)c2ncccc12,7,76*,-10,34,72*,-51*
COC(=O)C12OCC34C(CC5C(C)=C(O)C(=O)CC5(C)C3C(O)C1O)OC(=O)C(OC(=O)C=C(C)C)C24 (configuration not stated),x,100*,100*,x,94*,-43
CC(=O)NCCc1ccc(C(=O)COC(=O)C2CCCCC2)cc1,x,-44,77*,43,-4,7
C#CCOCCOCCOCCNc1nc(N2CCN(C(=O)CCCCCCCCCCNC(=O)[C@H](CCCCN)n3cc(C[C@@H](C)CC)nn3)CC2)nc(N2CCN(C(=O)CCCCCCCCCCNC(=O)[C@H](CCCN=C(N)N)n3cc(C[C@@H](C)CC)nn3)CC2)n1,x,101*,x,36,12,0
CCC(=O)Nc1ccc2c(c1)C(=O)N(C)C[C@H](OC)[C@H](C)CN(C(=O)C1CCC1)[C@H](C)CO2,x,x,-16,x,x,x
N#Cc1ccc(Nc2nc(-c3ccccc3)c(C(=O)c3ccccc3)s2)cc1,x,61*,-18,x,15,12
COc1ccc(-c2cc(C(=O)N(C)CC(=O)Nc3cccc(F)c3)c3ccccc3n2)cc1OC,x,48,-11,x,30,-32
O=C(c1cccnc1)N1C[C@H]2[C@@H](c3ccccc31)[C@H](CO)N2CC1CCCC1,x,x,-5,x,x,x
Cc1ccc(NC(=O)CSc2nc3ccccc3c3nc(CCn4cncc4C)nn23)c(C)c1,1,96*,6,36,5,-19
